HSF1 inh: HSF1 inhibition; NIH3T3-HGL HSE-luciferase, MG132-induced, luminescence 8 h; hits give low values; activity change, negative = inhibition, % at 7.5 µM (by protocol); 300,000 tested, 0.77% active; AID 2098;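 active means more than half of replicate wells show activity change below -50%, luminescence cut by over half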;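 further: luciferase reports HSF-1 transcriptional activity via heat shock element; 0% = median of DMSO wells and -100% = zero luminescence signal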
HSF1 activator: increases HSF-1 driven luciferase reporter signal. NIH3T3-HGL HSF-1 luciferase reporter, MG132, 8 h; 100% = twice DMSO control signal. activation, % at 9 µM. 300,000 tested, 1.7% active. AID 504408;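 active means mean replicate activation of at least 50% with a set share of replicates each reaching 50%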;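 further: 0% = median of the neutral control wells and 100% = twice that signal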
HSP90 inh: inhibitors of HSP90 luciferase refolding in rabbit reticulocyte lysate; luciferase refolding luminescence, 3 h; inhibition, % at 5.6 µM; 290,000 tested, 0.91% active; AID 1789;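 active means inhibition above the screen-wide mean plus 3 SD, computed separately per campaign, cut at about 16% in these data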;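 further: 0% = DMSO wells and 100% = 60 µM geldanamycin wells; inhibitors lower the luminescence because luciferase stays unfolded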
dFosB activator: mouse delta FosB homodimer activation; P13346; purified delta FosB, TAMRA-CDK5 oligo fluorescence polarization; percent of positive-control signal above neutral wells; activation, % at 25 µM; 340,000 tested, 0.99% active; AID 493131;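 active means mean activation above about 17%, with every replicate also reaching it, limit read from the data, passing the limit was not always enough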
Target sequence (P13346 whole entry, looked up): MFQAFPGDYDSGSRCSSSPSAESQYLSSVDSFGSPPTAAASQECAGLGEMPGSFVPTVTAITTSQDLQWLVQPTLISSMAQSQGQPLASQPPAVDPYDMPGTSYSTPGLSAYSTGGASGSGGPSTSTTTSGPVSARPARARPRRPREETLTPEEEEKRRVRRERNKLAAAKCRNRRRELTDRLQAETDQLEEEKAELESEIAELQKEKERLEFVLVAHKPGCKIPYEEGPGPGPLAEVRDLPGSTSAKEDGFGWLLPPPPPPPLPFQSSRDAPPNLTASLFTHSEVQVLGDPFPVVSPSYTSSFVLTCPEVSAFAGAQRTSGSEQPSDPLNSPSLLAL
Platelet DG rel: modulates dense granule release in human platelets | human platelet-rich plasma, SFLLRN dense granule ATP release, luminescence | inhibition, %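 (compounds screened at 7.5 µM in platelet-rich plasma)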 | 300,000 tested, 0.22% active | AID 1663;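 active means mean replicate score, as percent of positive control, at or above 50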
MPTP inh: permeability transition pore inhibition | isolated mouse mitochondria, Ca2+ swelling absorbance, 30 min | inhibition, % at 10 µM | 360,000 tested, 1.4% active | AID 602449;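 active means inhibition of 50% or more, scaled per plate between neutral and stimulator controls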;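 further: 0% = DMSO wells given calcium and 100% = 1 mM EGTA wells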
Starred values were filed as active, the others as inactive; . = no result given. Sampled rows, rich in hits. Any-hit rate of the full collection: about 4.9%.

SMILES | HSF1 inh | HSF1 activator | HSP90 inh | dFosB activator | Platelet DG rel | MPTP inh
CCN1CCN(Cc2nc3c(c(=O)[nH]c(=O)n3C)n2Cc2ccccc2Cl)CC1 | -7.5 | 7.8 | 2.6 | 1.2 | 64.9* | -1.1
CCCCN(C)CC(O)Cn1cc(/C=C/C(=O)c2ccc(C)cc2)c2ccccc21 (stereo not given) | 4.7 | 0.1 | 2.4 | 25.8* | 15.3 | 0.9
O=C(O)CN1C(=O)/C(=C\c2cc([N+](=O)[O-])ccc2OCc2ccccc2Cl)SC1=S | -9.5 | -17.6 | -3.3 | -3.5 | 6.0 | 0.5
CN(CC(=O)N1CCN(c2ccccc2)CC1)C1CCCc2ccccc21 (stereo not given) | -4.3 | 4.1 | 6.9 | -2.5 | 8.2 | 1.1
Cn1cc([N+](=O)[O-])c(C(=O)Nc2ccc(C3CCCCC3)cc2)n1 | 94.0 | 74.7* | 0.5 | -6.3 | 12.5 | -0.7
O=C1C2CC=CCC2C(=O)N1Cc1nnc(-c2ccc(Cl)cc2)o1 (stereo not given) | 28.6 | 55.9* | -1.7 | -3.3 | -2.9 | -1.1
O=C(O)c1cc(-c2cc(C(=O)O)c3ccccc3n2)nc2ccccc12 | -2.8 | 3.9 | -2.3 | . | -4.3 | .
COc1ccc(C(C(=O)NC2CCCC2)N(Cc2cccnc2)C(=O)Cc2cccs2)c(OC)c1 (stereo not given) | 1.4 | 7.7 | 0.1 | -12.3 | 6.5 | -0.1
CCCN(CC(=O)Nc1ccccc1C)C(=O)c1ccc(N2CCCC(C)C2)c([N+](=O)[O-])c1 (stereo not given) | . | . | . | 1.3 | . | 0.1
Clc1ccc(-c2cn3c(n2)-c2ccccc2C3)cc1Cl | 18.3 | 52.9* | 1.9 | 3.5 | 6.5 | 2.4
Cc1cc(C)c(C)c(S(=O)(=O)NCc2ccco2)c1C | 46.5 | 78.4* | 2.5 | . | -3.6 | .
O=C(O)CCNS(=O)(=O)c1ccccc1C(F)(F)F | -60.4* | -68.2 | 0.5 | -6.8 | -1.8 | -0.7
CCCCN1C(=O)C(CC(=O)NCCCN(C)C)CC(C(=O)N2CCOCC2)=C1C (stereo not given) | . | . | . | . | . | -1.6
Cc1ccc(NS(=O)(=O)c2ccc(C)c(NC(=S)NCCN3CCOCC3)c2)c(C)c1 | . | . | . | -11.2 | . | -0.5
OCC1OC(n2cnc3c(NCCc4ccccc4)ncnc32)C(O)C1O (stereo not given) | 2.7 | 10.1 | . | 1.3 | 70.0* | -0.4
COc1ccc(-c2nc(NC(=O)c3[nH]c(C)c(C(C)=O)c3C)sc2C)cc1 | 18.9 | 10.7 | -0.2 | -14.1 | 0.1 | 20.9
CC(C)S(=O)(=O)NC(=O)C1(C)CCN1C(=O)Cc1ccccc1Cl (stereo not given) | . | . | . | . | . | 0.6
CC(Sc1nnc2ccccn12)C(N)=O (stereo not given) | 31.1 | 76.3* | 2.3 | -5.7 | 4.8 | 0.3
S=C(NC1CCCCC1)NC1CC2C=CC1C2 (stereo not given) | 64.6 | 85.2* | -1.0 | -3.2 | 17.4 | 5.5
Cc1noc(C)c1CSc1ncnc2sc3c(c12)CCC3 | -73.0* | -78.4 | 1.1 | . | -8.3 | .
O=[N+]([O-])c1ccc(N2CCc3ccccc3C2)cc1 | 71.4 | 72.6* | 5.1 | -3.5 | -5.0 | 0.3
C=C1CC2(OC1=O)c1ccccc1CCc1ccccc12 | 59.8* | 59.8* | . | 2.9 | . | -3.3
O=C(COC(=O)CN1C(=O)C2CCCCC2C1=O)Nc1cc(S(=O)(=O)N2CCOCC2)ccc1Cl (stereo not given) | -2.3 | 2.0 | -3.3 | -3.4 | 9.3 | 1.7
CCCCOc1ccc(C2C(=O)N(C3CCCCC3)CC(=O)N2CC2CCCO2)cc1 (stereo not given) | -54.1* | -63.1 | 1.1 | -7.4 | 2.2 | 0.6
OCCCNc1c2ccccc2nc2ccccc12 | 11.9 | 15.5 | 2.8 | 18.6* | 4.3 | -1.0
SMILES | HSF1 inh | HSF1 activator | HSP90 inh | dFosB activator | Platelet DG rel | MPTP inh
CCC(=O)Nc1cc(NC(=O)CSc2ncc(-c3ccc(F)cc3)n2Cc2ccco2)ccc1C | 69.0 | 76.8* | 0.6 | -11.6 | 1.1 | -2.4
O=C(OCC#Cc1c(COC(=O)c2ccccc2)nnn1Cc1ccccc1)c1ccccc1 | -4.6 | 3.4 | . | -1.8 | 16.0 | -0.4
COC(=O)c1ccccc1S(=O)(=O)N1CCC(C(=O)N2CCC2)CC1 | . | . | . | 2.8 | . | -2.9
CCOC(=O)c1c(C)oc2c1c1c(c3ccccc32)OCN(CCCC(=O)O)C1 | 31.4 | 56.7* | 0.2 | -23.2 | 4.6 | 0.4
CC(C)(C)OC(=O)N(CCc1ccccc1)Cc1cccc(OCc2cccc(NC(=O)/C=C/c3ccccc3)c2)c1 | . | . | . | -7.8 | . | 2.2
CN1C(=O)/C(=C/c2coc3ccc(O)cc3c2=O)SC1=S | 9.2 | 11.6 | -2.1 | 12.8 | 1.3 | 3.5
COc1ccccc1/C=N/NC(=O)c1ccc(NC(=O)c2cccc([N+](=O)[O-])c2)cc1 | -4.1 | -7.4 | -2.9 | . | 6.5 | .
COc1ccc(C(=O)NC2CCN(C(=S)NCc3ccco3)CC2)cc1 | 33.0 | 55.9* | -0.1 | 4.1 | 7.7 | -1.6
Cc1ccsc1/C=C/c1ccc2cccc(O)c2n1 | 46.3 | 71.4* | 1.8 | -10.0 | 10.6 | 3.4
COc1cc2c(cc1OC)-c1cc(Nc3ccccc3C)nc(=O)n1CC2 | -0.2 | 21.7 | 4.6 | -2.5 | 93.4* | -2.8
COc1ccc(-c2ccc(CN3C(C)C(=O)N(Cc4cn(CCC5OCCO5)nn4)CCS3(=O)=O)cc2)cc1OC (stereo not given) | . | . | . | . | . | 0.0
CC1(C(=O)Nc2cccc3ccccc23)CCN1C(=O)Cc1ccc(Cl)cc1Cl (stereo not given) | . | . | . | . | . | 0.2
COc1ccccc1C(=O)O/N=C(\N)c1ccccc1Cl | 23.9 | 69.6* | -7.3 | -7.0 | 2.1 | -0.2
O=C(N/N=C/c1cn(-c2cccs2)nc1-c1ccccc1)c1ccc(O)cc1 | 21.1 | 57.1* | 5.4 | -9.0 | 19.0 | -1.5
CC1=C(C(=O)OCc2ccc3c(c2)OCO3)C(c2ccc(F)cc2)NC(=O)N1 (stereo not given) | -53.8* | -63.2 | 1.0 | -8.3 | 0.8 | 0.0
COc1ccc(N=C2C(=Nc3ccc(OC)cc3)N(c3ccc(N(C)C)cc3)C(=S)N2c2ccc(OC)cc2)cc1 | 29.2 | 62.5* | -4.1 | -9.8 | 7.2 | 2.6
Cc1cccc(OCc2nnc(SCc3nc4ccccc4c(=O)[nH]3)o2)c1 | 3.9 | -8.0 | 4.5 | 45.5* | 11.4 | 0.6
CCN(CC(=O)NCc1cccs1)CC(=O)Nc1ccccc1C | . | . | . | -1.4 | . | -0.6
C=CCN1C(=O)/C(=C\C=C2\N(C)c3ccccc3C2(C)C)SC1=S | 2.4 | -2.2 | 0.1 | -4.2 | 6.7 | 21.5
c1ccc(Cc2nc3ccccc3o2)cc1 | -80.6* | -83.8 | 9.9 | -2.7 | -22.5 | -2.4
CNc1cc(CSc2ccc(Cl)cc2)nc(C)n1 | 38.5 | 71.1* | -5.9 | -0.3 | 3.5 | -1.1
COC(=O)c1ccccc1NC(=S)N(Cc1ccc2c(c1)OCO2)Cc1cc2ccc(OC)cc2[nH]c1=O | 49.8 | 90.1* | -2.1 | 0.1 | -1.3 | 7.7
Cc1nc2sccn2c(=O)c1S(=O)(=O)NCc1ccccc1Cl | -1.0 | -2.8 | -3.8 | 3.8 | -12.6 | -1.0
O=C(N/N=C/c1sc2ccccc2c1O)c1ccccc1 | 197.3 | 270.4* | 5.0 | 9.7 | 21.8 | 24.3
CN1CCN(CCC(=O)N/N=C/c2cc3c(cc2[N+](=O)[O-])OCO3)CC1 | -2.2 | 0.1 | 3.7 | -2.2 | -11.9 | -0.6
CC(=O)N1CCC2(CC1)C/C(=N\NC(=S)Nc1ccccc1F)c1cc(O)ccc1O2 | -52.4* | -58.3 | 3.8 | -7.3 | -0.5 | -1.0
Cc1ccc2nc(SC(C)C(=O)NC3CCCC3)[nH]c2c1 (stereo not given) | . | . | . | -8.2 | . | -0.4
CC1(Cc2ccc(OC(F)(F)F)cc2)C(=O)Nc2ccc(S(=O)(=O)NC3CCCCC3)cc21 (stereo not given) | . | . | . | . | . | -0.3
COC(=O)C(C(=O)OC)c1cc2c(cc1CNS(=O)(=O)c1ccc(C)cc1)OCO2 | . | . | . | . | . | 0.7
CCOC(=O)c1c(-c2ccccc2)oc2ccc(O)c(CN(C)C)c12 | -7.8 | 7.4 | 9.0 | -14.2 | 5.1 | -0.5

Bioassay records (PubChem BioAssay)
